# Measured values as given in publication PMC7862700, “An all-to-all approach to the identification of sequence-specific readers for epigenetic DNA modifications on cytosine”.
# Tests used:
# Experiment in all cases: DAPPL (digital affinity profiling via proximity ligation, sequencing); 10 mM Tris-HCl pH 7.5, 50 mM NaCl, 1 mM DTT, 4% glycerol, room temperature, 30 min; GST-TFs on glutathione beads, 16-mer random dsDNA library, 0.1% formaldehyde crosslink after washing; high values mean tight binding
# Details in all cases: protein: recombinant; tags: N-terminal GST; dsDNA, one strand shown
# ELF3 = target: T1, ELF3 (Homo sapiens, UniProt P78545 1-371)
# T1 sequence: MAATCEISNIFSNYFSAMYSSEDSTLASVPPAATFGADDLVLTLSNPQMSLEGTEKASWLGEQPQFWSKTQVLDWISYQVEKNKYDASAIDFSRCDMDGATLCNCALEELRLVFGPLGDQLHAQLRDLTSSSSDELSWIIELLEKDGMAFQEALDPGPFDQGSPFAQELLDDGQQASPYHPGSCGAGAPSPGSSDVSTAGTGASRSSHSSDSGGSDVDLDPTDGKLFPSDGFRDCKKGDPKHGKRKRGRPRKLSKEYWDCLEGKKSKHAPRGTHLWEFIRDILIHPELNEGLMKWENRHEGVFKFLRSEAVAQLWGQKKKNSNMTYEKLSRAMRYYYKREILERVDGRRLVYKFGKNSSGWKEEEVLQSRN
# How it was run: (§1)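 Sequencing on an Illumina NextSeq500 followed washing, crosslinking with 0.1% formaldehyde, proximity ligation (BsaI/T4 ligase, 1 h, 37 °C) and PCR amplification of pools that had been incubated for 30 min at room temperature with 200 nmole of a random double-stranded 16-mer DNA library in Tris/NaCl/DTT/glycerol buffer. Each pool held DNA-barcoded human transcription factors, expressed in yeast as GST fusions and captured on glutathione beads, plus a tag-only sample. Binding signal is a hexamer's read frequency for a factor divided by its frequency in the tag-only sample.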
# CRX = CRX (Homo sapiens, UniProt O43186 1-299)
# Chain of CRX (O43186 whole entry): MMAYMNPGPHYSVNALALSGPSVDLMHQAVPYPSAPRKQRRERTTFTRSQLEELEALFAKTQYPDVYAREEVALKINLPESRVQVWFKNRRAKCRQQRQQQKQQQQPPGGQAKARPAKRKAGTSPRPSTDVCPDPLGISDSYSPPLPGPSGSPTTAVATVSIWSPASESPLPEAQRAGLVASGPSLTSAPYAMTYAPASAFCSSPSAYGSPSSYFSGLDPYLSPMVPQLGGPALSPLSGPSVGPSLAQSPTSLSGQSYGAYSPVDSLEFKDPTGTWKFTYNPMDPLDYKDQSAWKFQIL
# How it was run: as §1
# ETV1 = ETV1 (Homo sapiens, UniProt P50549 1-477)
# Chain of ETV1 (P50549 whole entry): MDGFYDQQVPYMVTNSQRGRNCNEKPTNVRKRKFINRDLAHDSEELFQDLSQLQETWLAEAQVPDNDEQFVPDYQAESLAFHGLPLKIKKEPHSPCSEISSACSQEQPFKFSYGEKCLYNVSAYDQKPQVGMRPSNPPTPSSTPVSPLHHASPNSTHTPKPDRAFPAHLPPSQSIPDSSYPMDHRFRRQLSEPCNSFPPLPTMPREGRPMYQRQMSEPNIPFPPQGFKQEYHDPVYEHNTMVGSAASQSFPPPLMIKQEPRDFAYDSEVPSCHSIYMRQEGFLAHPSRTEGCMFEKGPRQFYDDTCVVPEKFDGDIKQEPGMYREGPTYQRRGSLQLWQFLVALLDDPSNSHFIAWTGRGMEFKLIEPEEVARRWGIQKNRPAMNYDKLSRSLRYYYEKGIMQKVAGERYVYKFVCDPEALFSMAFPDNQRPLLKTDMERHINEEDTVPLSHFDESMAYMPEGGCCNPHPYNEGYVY
# How it was run: as §1
# ETV3L = target: T2, ETV3L (Homo sapiens, UniProt Q6ZN32 1-361)
# T2 sequence: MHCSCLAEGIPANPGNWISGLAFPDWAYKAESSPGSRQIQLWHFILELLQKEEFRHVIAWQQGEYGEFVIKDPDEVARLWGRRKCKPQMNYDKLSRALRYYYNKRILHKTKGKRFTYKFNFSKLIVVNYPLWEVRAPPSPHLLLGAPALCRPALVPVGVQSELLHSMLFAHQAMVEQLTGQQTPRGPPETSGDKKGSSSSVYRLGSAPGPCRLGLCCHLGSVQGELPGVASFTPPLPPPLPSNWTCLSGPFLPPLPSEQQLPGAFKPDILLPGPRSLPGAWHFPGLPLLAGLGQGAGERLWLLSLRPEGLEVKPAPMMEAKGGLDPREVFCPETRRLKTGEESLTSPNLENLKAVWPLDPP
# How it was run: as §1
# ETS2 = target: T3, ETS2 (Homo sapiens, UniProt P15036 1-469)
# T3 sequence: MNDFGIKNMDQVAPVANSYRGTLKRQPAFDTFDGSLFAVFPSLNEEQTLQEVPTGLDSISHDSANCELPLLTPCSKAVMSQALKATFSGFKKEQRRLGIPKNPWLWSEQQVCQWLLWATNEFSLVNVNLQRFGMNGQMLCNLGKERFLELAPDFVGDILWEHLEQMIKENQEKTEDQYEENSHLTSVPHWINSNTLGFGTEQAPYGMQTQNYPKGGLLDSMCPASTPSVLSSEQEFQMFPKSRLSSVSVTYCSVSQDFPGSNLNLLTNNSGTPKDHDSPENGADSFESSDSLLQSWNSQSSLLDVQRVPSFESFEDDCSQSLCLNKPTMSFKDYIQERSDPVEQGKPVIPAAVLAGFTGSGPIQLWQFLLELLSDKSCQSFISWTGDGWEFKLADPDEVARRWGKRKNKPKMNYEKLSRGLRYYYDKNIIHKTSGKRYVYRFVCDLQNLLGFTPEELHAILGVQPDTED
# How it was run: as §1
# SPDEF = target: T4, SPDEF (Homo sapiens, UniProt O95238 1-335)
# T4 sequence: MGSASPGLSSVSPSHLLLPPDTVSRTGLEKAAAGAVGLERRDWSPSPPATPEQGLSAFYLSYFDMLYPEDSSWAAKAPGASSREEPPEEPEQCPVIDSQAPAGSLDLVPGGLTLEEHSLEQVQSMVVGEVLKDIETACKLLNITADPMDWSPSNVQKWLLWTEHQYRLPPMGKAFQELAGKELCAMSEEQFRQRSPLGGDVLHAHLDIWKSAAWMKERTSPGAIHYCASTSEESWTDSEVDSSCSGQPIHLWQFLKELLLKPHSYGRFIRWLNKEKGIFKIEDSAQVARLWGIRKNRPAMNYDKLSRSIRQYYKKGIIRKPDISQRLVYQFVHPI
# How it was run: as §1
# ETV7 = target: T5, ETV7 (Homo sapiens, UniProt Q9Y603 1-341)
# T5 sequence: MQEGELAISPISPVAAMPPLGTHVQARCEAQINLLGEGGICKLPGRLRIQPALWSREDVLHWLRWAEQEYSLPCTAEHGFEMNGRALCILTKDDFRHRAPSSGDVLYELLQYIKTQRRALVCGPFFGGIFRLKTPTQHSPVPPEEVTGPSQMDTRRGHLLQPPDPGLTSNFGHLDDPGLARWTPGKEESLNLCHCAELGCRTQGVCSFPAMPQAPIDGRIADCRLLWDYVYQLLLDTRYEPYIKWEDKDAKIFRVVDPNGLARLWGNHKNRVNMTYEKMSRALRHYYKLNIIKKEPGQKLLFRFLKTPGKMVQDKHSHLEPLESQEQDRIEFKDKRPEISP
# How it was run: as §1
# ELF5 = target: T6, ELF5 (Homo sapiens, UniProt Q9UKW6-2 1-255)
# T6 sequence: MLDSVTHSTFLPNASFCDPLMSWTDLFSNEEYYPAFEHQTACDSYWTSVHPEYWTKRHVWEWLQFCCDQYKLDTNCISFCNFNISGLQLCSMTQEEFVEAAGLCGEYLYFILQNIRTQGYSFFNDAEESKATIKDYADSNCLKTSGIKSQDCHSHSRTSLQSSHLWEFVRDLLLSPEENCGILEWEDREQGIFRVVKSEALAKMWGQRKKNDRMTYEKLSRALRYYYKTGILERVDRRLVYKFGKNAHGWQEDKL
# How it was run: as §1
# ETV3 = target: T7, ETV3 (Homo sapiens, UniProt P41162-2 1-143)
# T7 sequence: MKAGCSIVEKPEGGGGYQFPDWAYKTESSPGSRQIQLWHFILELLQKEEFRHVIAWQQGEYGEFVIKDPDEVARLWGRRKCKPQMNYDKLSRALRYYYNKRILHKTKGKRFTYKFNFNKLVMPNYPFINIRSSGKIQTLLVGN
# How it was run: as §1
# ETV6 = ETV6 (Homo sapiens, UniProt P41212 1-452)
# Chain of ETV6 (P41212 whole entry): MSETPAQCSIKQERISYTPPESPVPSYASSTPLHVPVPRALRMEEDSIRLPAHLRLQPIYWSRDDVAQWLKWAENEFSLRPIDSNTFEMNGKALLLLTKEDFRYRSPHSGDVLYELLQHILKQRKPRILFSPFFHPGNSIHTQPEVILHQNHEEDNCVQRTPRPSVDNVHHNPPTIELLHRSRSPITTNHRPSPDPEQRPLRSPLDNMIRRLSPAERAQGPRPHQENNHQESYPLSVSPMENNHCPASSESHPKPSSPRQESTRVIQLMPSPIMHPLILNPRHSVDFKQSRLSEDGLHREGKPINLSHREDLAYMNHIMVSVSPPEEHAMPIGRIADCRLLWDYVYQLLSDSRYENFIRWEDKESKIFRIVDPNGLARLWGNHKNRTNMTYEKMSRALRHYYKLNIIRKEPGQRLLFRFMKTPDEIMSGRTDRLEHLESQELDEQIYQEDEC
# How it was run: as §1
sequence,measurement,setting,value
TCAGAT,binding signal,ELF3,"1.08 fold enrichment (6-mer frequency, TF over GST control)"
same,binding signal,CRX,"1.45 fold enrichment (6-mer frequency, TF over GST control)"
same,binding signal,ETV1,"1.05 fold enrichment (6-mer frequency, TF over GST control)"
same,binding signal,ETV3L,"1 fold enrichment (6-mer frequency, TF over GST control)"
same,binding signal,ETS2,"1.02 fold enrichment (6-mer frequency, TF over GST control)"
same,binding signal,SPDEF,"1.07 fold enrichment (6-mer frequency, TF over GST control)"
same,binding signal,ETV7,"1.03 fold enrichment (6-mer frequency, TF over GST control)"
same,binding signal,ELF5,"1 fold enrichment (6-mer frequency, TF over GST control)"
same,binding signal,ETV3,"1.02 fold enrichment (6-mer frequency, TF over GST control)"
same,binding signal,ETV6,"1.08 fold enrichment (6-mer frequency, TF over GST control)"
